Experimental data published in PubChem BioAssay.
Calls of active or inactive are those of the source. Unless noted, how the calls were made is not given here.

Assays:
[1] = anti-His antibody binders, primary screen, artefact control for SMM control protein annotation, biochemical, small-molecule microarray, 635 nm fluorescence (AID 1128); conditions: anti-His Alexa647 antibody binding, higher = more signal;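 further: score merges feature fluorescence with signal-to-noise for each printed compound spot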
[2] = tested on: Human papillomavirus type 1a E7 protein (residues 1-88); experiment: HPV1a E7 small-molecule binders, primary screen, biochemical, small-molecule microarray, residues 1-88, 635 nm (AID 1129); conditions: small-molecule microarray binding, fluorescence 635 nm; higher = more signal
[3] = molecular target: Focal adhesion kinase 1 (Homo sapiens) (UniProt Q05397); experiment: small-molecule microarray binders of FAK, primary screen, biochemical, 635/667 nm fluorescence, BSA, DTT (AID 1130); conditions: PTK2 binding, 635 nm fluorescence, higher = more signal;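 further: composite of spot emission at 667 nm and signal to noise over triplicate slides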
Chain of Focal adhesion kinase 1 (Homo sapiens) (Q05397 whole entry, looked up): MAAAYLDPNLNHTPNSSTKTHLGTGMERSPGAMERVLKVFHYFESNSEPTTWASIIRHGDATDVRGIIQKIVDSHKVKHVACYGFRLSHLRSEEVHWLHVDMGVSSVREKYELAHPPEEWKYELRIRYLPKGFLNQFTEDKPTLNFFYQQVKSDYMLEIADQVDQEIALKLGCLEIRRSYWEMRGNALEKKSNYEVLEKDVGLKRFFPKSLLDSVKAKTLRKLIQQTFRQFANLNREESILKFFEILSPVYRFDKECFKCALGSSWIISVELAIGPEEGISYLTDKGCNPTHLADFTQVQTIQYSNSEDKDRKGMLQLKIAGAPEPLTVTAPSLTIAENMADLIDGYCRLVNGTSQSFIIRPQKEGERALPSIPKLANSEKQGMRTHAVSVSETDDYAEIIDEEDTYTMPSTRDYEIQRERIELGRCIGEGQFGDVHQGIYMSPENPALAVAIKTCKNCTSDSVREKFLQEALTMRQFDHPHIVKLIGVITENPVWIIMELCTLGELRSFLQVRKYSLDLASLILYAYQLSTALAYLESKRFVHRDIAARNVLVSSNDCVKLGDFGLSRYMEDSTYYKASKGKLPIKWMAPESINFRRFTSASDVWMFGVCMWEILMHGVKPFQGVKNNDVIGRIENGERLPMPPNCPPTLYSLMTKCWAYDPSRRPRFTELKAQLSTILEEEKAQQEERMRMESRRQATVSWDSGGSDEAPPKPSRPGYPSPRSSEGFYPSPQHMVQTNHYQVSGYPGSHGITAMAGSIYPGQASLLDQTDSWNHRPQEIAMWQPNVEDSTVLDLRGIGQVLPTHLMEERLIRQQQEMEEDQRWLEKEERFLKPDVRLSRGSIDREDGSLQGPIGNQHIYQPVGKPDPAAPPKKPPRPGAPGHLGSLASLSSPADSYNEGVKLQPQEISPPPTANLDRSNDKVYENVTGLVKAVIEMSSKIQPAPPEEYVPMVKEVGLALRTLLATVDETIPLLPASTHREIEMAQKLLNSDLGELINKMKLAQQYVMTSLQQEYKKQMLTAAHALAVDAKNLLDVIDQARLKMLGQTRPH

[4] = tested on: Fibrinogen (Alexa647-labelled); experiment: fibrinogen binders on compound microarrays, profiling panel, artefact control for SMM control-protein annotation, biochemical, small-molecule microarray, 635/667 nm fluorescence (AID 1131); conditions: fibrinogen-A647 binding fluorescence, higher = more signal;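 further: z-score merges 667 nm fluorescence with per-spot signal-to-noise over triplicate slides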
[5] = molecular target: Follistatin (Homo sapiens) (UniProt P19883); experiment: follistatin binders on small-molecule microarrays, primary screen, biochemical, small-molecule microarray, 635/667 nm fluorescence (AID 1132); conditions: FST binding, 635 nm fluorescence, higher = more signal
Chain of Follistatin (Homo sapiens) (P19883 whole entry, looked up): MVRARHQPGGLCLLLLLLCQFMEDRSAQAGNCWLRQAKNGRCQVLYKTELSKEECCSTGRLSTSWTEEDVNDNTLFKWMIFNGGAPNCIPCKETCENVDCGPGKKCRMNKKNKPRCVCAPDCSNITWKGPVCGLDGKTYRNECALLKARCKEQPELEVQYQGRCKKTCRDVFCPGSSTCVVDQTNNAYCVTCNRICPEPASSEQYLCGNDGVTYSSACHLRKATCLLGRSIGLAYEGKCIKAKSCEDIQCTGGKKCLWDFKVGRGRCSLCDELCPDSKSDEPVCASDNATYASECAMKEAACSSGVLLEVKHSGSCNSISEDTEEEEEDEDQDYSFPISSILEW

[6] = molecular target: Fibroblast growth factor 2 (Homo sapiens) (UniProt P09038); experiment: FGF2 binders on small-molecule microarrays, primary screen, biochemical, small-molecule microarray, 635/667 nm fluorescence (AID 1133); conditions: small-molecule microarray binding, FGF2, fluorescence 635/667; higher = more signal
Chain of Fibroblast growth factor 2 (Homo sapiens) (P09038 whole entry, looked up): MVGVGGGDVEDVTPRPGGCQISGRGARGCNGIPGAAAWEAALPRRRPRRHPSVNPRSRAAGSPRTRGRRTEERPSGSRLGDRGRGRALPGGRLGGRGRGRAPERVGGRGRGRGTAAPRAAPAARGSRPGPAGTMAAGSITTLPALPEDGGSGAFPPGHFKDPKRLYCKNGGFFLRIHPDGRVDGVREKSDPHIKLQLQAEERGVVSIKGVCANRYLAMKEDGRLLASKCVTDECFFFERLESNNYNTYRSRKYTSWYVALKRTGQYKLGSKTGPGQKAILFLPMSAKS

[7] = mitochondrial membrane potential change in A549 cells, profiling panel, cell-based, JC-1 fluorescence, basal, 24 h, 100 nL (AID 1138); conditions: higher = more signal;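 further: A549 lung adenocarcinoma cells under basal conditions with no added stimulus; test concentration not given here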
Lefty1 = Lefty1 binders on small-molecule microarrays, primary screen, biochemical, small-molecule microarray, 635/667 nm fluorescence (AID 1139); conditions: small-molecule microarray binding, fluorescence 635/667; higher = more signal
[8] = tested on: wheat germ agglutinin (Triticum aestivum), Alexa647-labelled; experiment: wheat germ agglutinin binders on compound microarrays, profiling panel, artefact control for SMM control-protein annotation, biochemical, small-molecule microarray, 635/667 nm fluorescence (AID 1140); conditions: WGA-A647 binding, 635 nm fluorescence, higher = more signal;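 further: score merges 667 nm feature emission with signal to noise over triplicate slides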
[9] = molecular target: Luciferin 4-monooxygenase (Photinus pyralis) (UniProt P08659); experiment: firefly luciferase enzyme inhibitors, primary screen, biochemical, luminescence, purified enzyme, 2006 set (AID 1141); conditions: SteadyGlo luminescence, 30 min, higher = more signal, called active from +8 up or from −8 down;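 further: cell-free assay with purified firefly luciferase at 100 ng per well in PBS; test concentration not given here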
Chain of Luciferin 4-monooxygenase (Photinus pyralis) (P08659 whole entry, looked up): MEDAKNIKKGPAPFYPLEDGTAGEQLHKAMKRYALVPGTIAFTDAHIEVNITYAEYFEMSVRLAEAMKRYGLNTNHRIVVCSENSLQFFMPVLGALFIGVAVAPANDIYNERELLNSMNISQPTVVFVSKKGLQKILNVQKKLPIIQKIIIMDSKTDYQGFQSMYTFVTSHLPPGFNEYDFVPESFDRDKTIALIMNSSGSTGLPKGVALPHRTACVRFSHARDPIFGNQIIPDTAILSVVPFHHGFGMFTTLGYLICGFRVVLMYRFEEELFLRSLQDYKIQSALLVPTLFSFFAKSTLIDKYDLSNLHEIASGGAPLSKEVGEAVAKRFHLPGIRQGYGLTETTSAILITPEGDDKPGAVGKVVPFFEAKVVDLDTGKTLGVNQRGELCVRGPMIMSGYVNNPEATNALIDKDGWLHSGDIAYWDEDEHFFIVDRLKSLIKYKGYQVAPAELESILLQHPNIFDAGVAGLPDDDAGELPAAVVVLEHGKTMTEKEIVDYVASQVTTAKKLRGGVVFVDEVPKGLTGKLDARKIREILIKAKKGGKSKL

[10] = tested on: Wnt5a (protein binding on small-molecule microarray); experiment: Wnt5a binders on small-molecule microarray, primary screen, biophysical, 635/667 nm fluorescence (AID 1142); conditions: 635 nm fluorescence, higher = more signal;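 further: fluorescence read at 667 nm with signal to noise per printed feature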
[11] = cell viability in Huh7 cells, primary screen, cytotoxicity control for HCV replication inhibitor project, CellTiter-Glo luminescence, basal, 48 h (AID 1143); conditions: Huh7 HCV replicon, higher = more signal, called active from +8 up or from −8 down;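 further: Huh7 hepatoma cells carrying a hepatitis C replication reporter with no stimulus; test concentration not given here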
[12] = P. aeruginosa biofilm formation inhibitors, primary screen, PAO1 strain, BacTiter-Glo luminescence, LB-PBS (AID 1144); conditions: 12 h, higher = more signal
[13] = CREB reporter modulators without forskolin, primary screen, cell-based, PC12, CRE-LacZ reporter, unstimulated (AID 1145); conditions: no forskolin, luminescence, 4.5 h, higher = more signal, called active from +8 up or from −8 down
[14] = CREB reporter modulators under forskolin, primary screen, cell-based, PC12, CRE-LacZ reporter, forskolin-stimulated (AID 1146); conditions: luminescence, 4.5 h, higher = more signal, called active from +8 up or from −8 down;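 further: PC12 cells with 6xCRE LacZ reporter stimulated by forskolin 10 µM; beta-galactosidase reporter signal reflecting CREB driven transcription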
[15] = molecular target: Streptavidin (Streptomyces avidinii) (UniProt P22629); experiment: streptavidin binders on small-molecule microarray, primary screen, artefact control for SMM compound annotation, biophysical, 635/667 nm fluorescence (AID 1147); conditions: streptavidin binding, higher = more signal;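 further: signal reflects streptavidin binding to arrayed compounds as a control protein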
Chain of Streptavidin (Streptomyces avidinii) (P22629 whole entry, looked up): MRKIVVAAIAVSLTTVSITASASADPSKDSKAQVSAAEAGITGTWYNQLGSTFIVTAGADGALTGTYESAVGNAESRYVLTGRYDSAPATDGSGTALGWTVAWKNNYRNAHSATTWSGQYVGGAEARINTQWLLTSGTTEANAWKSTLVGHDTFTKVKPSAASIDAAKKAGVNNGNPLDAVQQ

[16] = small-molecule binders of probe aInhba, primary screen, biochemical, small-molecule microarray, 635/667 nm fluorescence (AID 1148); conditions: higher = more signal;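 further: score merges 667nm spot fluorescence with signal-to-noise for antibody binding to printed compounds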
Torsin-1A (Homo sapiens) [17] = molecular target: Torsin-1A (Homo sapiens) (UniProt O14656); experiment: torsin A binders from cell lysate, primary screen, small-molecule microarray, wild-type, 635/667 nm (AID 1149); conditions: COS7 hTOR1A-WT lysate, 635 nm fluorescence, higher = more signal
Chain of Torsin-1A (Homo sapiens) (O14656 whole entry, looked up): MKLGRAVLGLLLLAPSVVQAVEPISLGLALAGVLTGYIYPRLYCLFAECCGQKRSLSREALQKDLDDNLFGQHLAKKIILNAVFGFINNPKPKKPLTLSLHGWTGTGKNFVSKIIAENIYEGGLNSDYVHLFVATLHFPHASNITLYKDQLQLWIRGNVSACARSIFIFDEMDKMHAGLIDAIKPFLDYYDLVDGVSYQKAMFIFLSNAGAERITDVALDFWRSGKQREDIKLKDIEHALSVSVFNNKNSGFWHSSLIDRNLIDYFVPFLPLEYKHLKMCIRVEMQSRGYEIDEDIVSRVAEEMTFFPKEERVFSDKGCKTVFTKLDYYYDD

Torsin-1A (Homo sapiens) [18] = molecular target: Torsin-1A (Homo sapiens) (UniProt O14656); experiment: small-molecule binders of mutant TOR1A in lysate, primary screen, cell lysate, small-molecule microarray, COS7 lysate, 635/667 nm fluorescence (AID 1150); conditions: COS7 hTOR1A mutant lysate, 635 nm fluorescence, higher = more signal;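 further: score pools 667 nm emission and signal to noise measuring lysate protein binding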
[19] = tested on: Sonic hedgehog protein (Shh); experiment: small-molecule binders of Shh protein, primary screen, biochemical, small-molecule microarray, 635/667 nm fluorescence (AID 1151); conditions: small-molecule microarray binding, 635 nm fluorescence; higher = more signal;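 further: Shh protein binding to compounds spotted on small-molecule microarray slides; score combines spot fluorescence intensity with signal-to-noise across triplicate slides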

SMILES | composite z-score [1] | composite z-score [2] | composite z-score [3] | composite z-score [4] | composite z-score [5] | composite z-score [6] | z-score [7] | composite z-score (Lefty1) | composite z-score [8] | z-score [9] | composite z-score [10] | z-score [11] | z-score [12] | z-score [13] | z-score [14] | composite z-score [15] | composite z-score [16] | composite z-score (Torsin-1A (Homo sapiens) [17]) | composite z-score (Torsin-1A (Homo sapiens) [18]) | composite z-score [19]
CC(C)c1ccc(NN2C(C(O)C(C)C)C=CC3C(=O)N(c4ccccc4)C(=O)C32)cc1 (stereo not given) | 1.66 | 1.26 | 0.811 | 1.04 | 0.754 | 0.013 | -0.81 | 0.172 | 1.12 | -1.73 (inactive) | 0.705 | -0.135 (inactive) | -0.202 (inactive) | 0.0569 (inactive) | -0.241 (inactive) | 1.44 | 0.722 | -0.317 | 0.431 | -0.316
COc1cc2c(cc1O)C(C1CC1)N(Cc1ccc([N+](=O)[O-])o1)CC2 (stereo not given) | 0.852 | 1.12 | 0.325 | 0.577 | 0.361 | -0.0629 | -0.184 | -0.546 | 1.06 | -0.924 (inactive) | 0.128 | -0.148 (inactive) | 0.741 (inactive) | 0.0924 (inactive) | 0.786 (inactive) | 1.63 | 0.161 | 0.322 | 0.521 | -0.575
C=CCNC(=O)[C@H]1[C@@H]2C(=O)O[C@@H](c3ccccc3)[C@@H](c3ccccc3)N2[C@@H](c2ccccc2OCCO)[C@]12C(=O)N(C(=O)OCCOC)c1ccccc12 | 1.23 | 1.22 | 0.706 | 0.887 | 0.465 | 0.849 | -0.276 | 0.583 | 1.07 | 0.206 (inactive) | 0.307 | -4.39 (inactive) | 0.369 (inactive) | -0.195 (inactive) | 6.34 (inactive) | 0.618 | -0.358 | -0.025 | 0.664 | 1.14
C=CCC(OC(C)=O)[C@@H]1[C@@H](N(Cc2ccc(-c3cccc(C(F)(F)F)c3)o2)C(=O)c2cccc3ccccc23)c2cc(OCCCO)ccc2N1C(=O)c1ccc2ccccc2n1 (stereo not given in full) | -0.188 | -0.696 | -0.323 | -0.0203 | 0.587 | 0.0226 | -0.431 | 0.375 | -0.0681 | 0.587 (inactive) | -0.0713 | -1.33 (inactive) | -0.214 (inactive) | -0.258 (inactive) | 0.0155 (inactive) | -0.32 | -0.024 | 0.17 | -0.662 | 0.259
O=C1O[C@H](c2ccccc2)[C@H](c2ccccc2)N2[C@H]1[C@@H](C(=O)N1CCN(c3ncccn3)CC1)[C@]1(C(=O)Nc3ccccc31)[C@H]2c1ccc(O)cc1 | 2.34 | 1.07 | 0.759 | 0.635 | 0.889 | 0.451 | 0.028 | -0.116 | 0.185 | -1.3 (inactive) | 0.186 | -2.48 (inactive) | -0.151 (inactive) | 0.299 (inactive) | -0.682 (inactive) | -0.0699 | 0.0018 | 0.103 | 0.799 | 0.0388
CCCCN1CC=CC23O[C@@H]4/C=C\CCC(C)OC(=O)C4[C@H]2C(=O)N(C(C)CO)[C@@H]3C1=O (stereo not given in full) | -0.0307 | -1.41 | 0.578 | -0.526 | -0.16 | -0.379 | 0.256 | -0.034 | -0.128 | -0.762 (inactive) | -0.0151 | 0.24 (inactive) | -0.297 (inactive) | -0.497 (inactive) | -0.21 (inactive) | -0.447 | -0.161 | -0.185 | -1.01 | -0.0387
O=C(NCCO)C1=C[C@H](Oc2ccccc2I)[C@@H](O)[C@H](NCc2ccc(F)cc2)C1 | -0.223 | -1.23 | -0.279 | -2.27 | 1.31 | 0.795 | -0.697 | 1.45 | -1.25 | 0.243 (inactive) | 0.273 | -2.8 (inactive) | 0.148 (inactive) | 4.56 (inactive) | 0.925 (inactive) | -0.743 | -0.197 | 0.693 | 1 | 2.08
CCN(CC)c1ccc(N2CC=CC34O[C@@H]5C=CCOC(=O)[C@@H]5[C@H]3C(=O)N(CCO)[C@@H]4C2=O)cc1 (stereo not given in full) | -0.305 | -0.508 | -0.856 | -0.602 | -0.721 | -1.44 | 1.41 | -1.35 | -1.38 | -1.47 (inactive) | -0.403 | -0.271 (inactive) | 1.72 (inactive) | -0.0656 (inactive) | -0.599 (inactive) | -1.77 | 0.476 | -0.0491 | -0.669 | -0.198
COc1ccc([Si](C)(C)[C@H]2[C@H](CCO)O[C@@]3(C(=O)N(Cc4ccc(N5CCOC5=O)cc4)c4ccccc43)[C@@H]2C)cc1 | 0.965 | 0.516 | 0.5 | 0.45 | -0.11 | -0.271 | 0.533 | 0.263 | 0.433 | -0.605 (inactive) | -0.159 | -3.29 (inactive) | -0.232 (inactive) | 2.2 (inactive) | -2.06 (inactive) | 0.346 | -0.0791 | 0.216 | 0.0362 | 0.397
COC(=O)[C@@]1(Cc2ccc(F)cc2)[C@H]2c3cc(C(=O)N(C)C)n(CCN4CCOCC4)c3C[C@H]2CN1C(=O)c1ccccc1 | 1.65 | 1.19 | 1.14 | 0.32 | -0.0389 | -0.708 | 0.147 | -0.0199 | 0.331 | 2.64 (inactive) | 0.483 | -1.02 (inactive) | 0.263 (inactive) | -0.372 (inactive) | 0.823 (inactive) | 1.36 | 0.17 | 2.73 | 2.17 | -0.976
